# The source made the active and inactive calls. Unless noted, the rule behind the calls is not given here.
# Experiments:
# [1] = compounds binding Alexa647 anti-His antibody – biochemical, small-molecule microarray, 635 nm fluorescence, artefact control for SMM control protein annotation, primary screen (AID 1128); settings: higher = more signal;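 note: score merges feature fluorescence with signal-to-noise for each printed compound spot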
# [2] = system: Human papillomavirus type 1a E7 protein (residues 1-88); test: HPV1a E7 small-molecule binders, primary screen, biochemical, small-molecule microarray, residues 1-88, 635 nm (AID 1129); settings: small-molecule microarray binding, fluorescence 635 nm; higher = more signal
# [3] = target: Focal adhesion kinase 1 (Homo sapiens) (UniProt Q05397); test: PTK2 protein binding on printed compound slides – biochemical, small-molecule microarray, 635/667 nm fluorescence, BSA, DTT, primary screen (AID 1130); settings: 635 nm fluorescence, higher = more signal;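 note: composite of spot emission at 667 nm and signal to noise over triplicate slides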
# Focal adhesion kinase 1 (Homo sapiens), sequence (Q05397 whole entry, looked up): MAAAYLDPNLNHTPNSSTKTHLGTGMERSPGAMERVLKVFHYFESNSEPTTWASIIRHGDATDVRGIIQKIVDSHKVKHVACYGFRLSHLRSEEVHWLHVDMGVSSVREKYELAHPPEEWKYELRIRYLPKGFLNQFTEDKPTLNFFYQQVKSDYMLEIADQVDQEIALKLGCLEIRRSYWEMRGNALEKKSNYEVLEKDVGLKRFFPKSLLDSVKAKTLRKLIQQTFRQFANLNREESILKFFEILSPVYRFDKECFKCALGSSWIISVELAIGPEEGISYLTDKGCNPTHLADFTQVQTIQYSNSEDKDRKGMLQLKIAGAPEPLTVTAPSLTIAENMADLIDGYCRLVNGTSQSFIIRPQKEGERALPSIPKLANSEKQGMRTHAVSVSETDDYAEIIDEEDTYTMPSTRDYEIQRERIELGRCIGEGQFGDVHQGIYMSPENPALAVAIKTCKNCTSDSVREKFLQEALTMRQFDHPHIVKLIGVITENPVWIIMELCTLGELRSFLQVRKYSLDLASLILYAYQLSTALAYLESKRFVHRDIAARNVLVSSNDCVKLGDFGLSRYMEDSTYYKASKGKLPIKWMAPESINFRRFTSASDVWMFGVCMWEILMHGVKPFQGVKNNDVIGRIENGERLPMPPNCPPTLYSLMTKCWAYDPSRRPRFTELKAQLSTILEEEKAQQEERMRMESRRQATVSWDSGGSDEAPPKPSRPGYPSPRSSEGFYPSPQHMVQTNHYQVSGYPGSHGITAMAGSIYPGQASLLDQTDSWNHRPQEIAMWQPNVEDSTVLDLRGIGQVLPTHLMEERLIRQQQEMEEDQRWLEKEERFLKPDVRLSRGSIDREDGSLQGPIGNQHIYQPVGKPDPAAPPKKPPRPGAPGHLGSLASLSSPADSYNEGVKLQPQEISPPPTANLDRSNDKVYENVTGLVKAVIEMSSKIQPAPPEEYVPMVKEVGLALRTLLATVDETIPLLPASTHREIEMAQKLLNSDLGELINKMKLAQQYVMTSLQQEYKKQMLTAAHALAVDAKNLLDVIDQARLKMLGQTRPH
# [4] = system: Fibrinogen (Alexa647-labelled); test: Alexa647-fibrinogen binding to printed small molecules – biochemical, small-molecule microarray, 635/667 nm fluorescence, artefact control for SMM control-protein annotation, profiling panel (AID 1131); settings: fibrinogen-A647 binding fluorescence, higher = more signal;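 note: z-score merges 667 nm fluorescence with per-spot signal-to-noise over triplicate slides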
# [5] = target: Follistatin (Homo sapiens) (UniProt P19883); test: FST protein binding to printed compounds – biochemical, small-molecule microarray, 635/667 nm fluorescence, primary screen (AID 1132); settings: 635 nm fluorescence, higher = more signal
# Follistatin (Homo sapiens), sequence (P19883 whole entry, looked up): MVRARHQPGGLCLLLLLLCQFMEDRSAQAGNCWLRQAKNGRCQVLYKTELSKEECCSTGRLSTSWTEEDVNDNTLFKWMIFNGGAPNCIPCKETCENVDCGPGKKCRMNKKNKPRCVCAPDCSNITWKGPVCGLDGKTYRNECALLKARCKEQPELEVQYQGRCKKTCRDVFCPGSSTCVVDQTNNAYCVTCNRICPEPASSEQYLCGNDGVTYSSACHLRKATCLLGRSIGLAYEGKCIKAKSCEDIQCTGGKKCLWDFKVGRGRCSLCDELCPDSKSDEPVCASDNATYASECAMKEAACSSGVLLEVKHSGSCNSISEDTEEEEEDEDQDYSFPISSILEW
# [6] = target: Fibroblast growth factor 2 (Homo sapiens) (UniProt P09038); test: basic fibroblast growth factor binding to printed compounds – biochemical, small-molecule microarray, 635/667 nm fluorescence, primary screen (AID 1133); settings: FGF2, fluorescence 635/667, higher = more signal
# Fibroblast growth factor 2 (Homo sapiens), sequence (P09038 whole entry, looked up): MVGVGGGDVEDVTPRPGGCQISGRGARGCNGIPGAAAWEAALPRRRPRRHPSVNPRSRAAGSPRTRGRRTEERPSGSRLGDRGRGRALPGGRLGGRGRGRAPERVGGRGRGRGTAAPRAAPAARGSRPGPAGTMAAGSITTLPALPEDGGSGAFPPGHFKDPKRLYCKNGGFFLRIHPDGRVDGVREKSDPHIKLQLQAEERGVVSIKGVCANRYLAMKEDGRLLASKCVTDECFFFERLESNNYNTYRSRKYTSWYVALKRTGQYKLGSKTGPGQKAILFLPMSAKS
# [7] = JC-1 mitochondrial potential readout, lung cancer cells – cell-based, A549, JC-1 fluorescence, basal, 24 h, 100 nL, profiling panel (AID 1138); settings: higher = more signal;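 note: A549 lung adenocarcinoma cells under basal conditions with no added stimulus; test concentration not given here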
# Lefty1 = Lefty1 protein binding to printed compounds – biochemical, small-molecule microarray, 635/667 nm fluorescence, primary screen (AID 1139); settings: fluorescence 635/667, higher = more signal
# [8] = system: wheat germ agglutinin (Triticum aestivum), Alexa647-labelled; test: Alexa647-WGA lectin binding to printed small molecules – biochemical, small-molecule microarray, 635/667 nm fluorescence, artefact control for SMM control-protein annotation, profiling panel (AID 1140); settings: WGA-A647 binding, 635 nm fluorescence, higher = more signal;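 note: score merges 667 nm feature emission with signal to noise over triplicate slides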
# [9] = target: Luciferin 4-monooxygenase (Photinus pyralis) (UniProt P08659); test: inhibition of purified Photinus pyralis luciferase – biochemical, luminescence, purified enzyme, 2006 set, primary screen (AID 1141); settings: purified firefly luciferase, SteadyGlo luminescence, 30 min; higher = more signal, called active from +8 up or from −8 down;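 note: cell-free assay with purified firefly luciferase at 100 ng per well in PBS; test concentration not given here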
# Luciferin 4-monooxygenase (Photinus pyralis), sequence (P08659 whole entry, looked up): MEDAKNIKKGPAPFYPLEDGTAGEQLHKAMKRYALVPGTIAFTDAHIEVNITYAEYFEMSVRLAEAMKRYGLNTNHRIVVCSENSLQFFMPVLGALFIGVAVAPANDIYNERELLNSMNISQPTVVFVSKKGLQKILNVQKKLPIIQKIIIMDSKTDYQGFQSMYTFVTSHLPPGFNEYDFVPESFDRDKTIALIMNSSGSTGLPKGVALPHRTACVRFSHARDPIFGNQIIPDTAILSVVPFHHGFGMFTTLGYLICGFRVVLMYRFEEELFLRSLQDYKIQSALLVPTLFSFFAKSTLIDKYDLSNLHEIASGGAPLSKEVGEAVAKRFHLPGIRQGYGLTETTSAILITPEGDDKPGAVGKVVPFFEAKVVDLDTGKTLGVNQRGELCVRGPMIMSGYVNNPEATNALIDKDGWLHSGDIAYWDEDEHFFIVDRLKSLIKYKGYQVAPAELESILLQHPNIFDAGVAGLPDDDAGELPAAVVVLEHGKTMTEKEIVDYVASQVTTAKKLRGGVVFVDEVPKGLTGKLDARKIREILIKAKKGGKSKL
# [10] = system: Wnt5a (protein binding on small-molecule microarray); test: small molecules binding Wnt5a protein – biophysical, small-molecule microarray, 635/667 nm fluorescence, primary screen (AID 1142); settings: 635 nm fluorescence, higher = more signal;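 note: fluorescence read at 667 nm with signal to noise per printed feature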
# [11] = ATP-based viability of Huh7 replicon cells – cell-based, CellTiter-Glo luminescence, basal, 48 h, cytotoxicity control for HCV replication inhibitor project, primary screen (AID 1143); settings: higher = more signal, called active from +8 up or from −8 down;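 note: Huh7 hepatoma cells carrying a hepatitis C replication reporter with no stimulus; test concentration not given here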
# [12] = Pseudomonas biofilm growth suppression – PAO1 strain, BacTiter-Glo luminescence, LB-PBS, primary screen (AID 1144); settings: P. aeruginosa PAO1 biofilm, 12 h, higher = more signal
# [13] = basal CRE-LacZ reporter activity in PC12 – cell-based, unstimulated, primary screen (AID 1145); settings: no forskolin, luminescence, 4.5 h, higher = more signal, called active from +8 up or from −8 down
# [14] = forskolin-driven CRE-LacZ activity in PC12 – cell-based, CRE-LacZ reporter, forskolin-stimulated, primary screen (AID 1146); settings: luminescence, 4.5 h, higher = more signal, called active from +8 up or from −8 down;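 note: PC12 cells with 6xCRE LacZ reporter stimulated by forskolin 10 µM; beta-galactosidase reporter signal reflecting CREB driven transcription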
# [15] = target: Streptavidin (Streptomyces avidinii) (UniProt P22629); test: compounds binding control protein streptavidin – biophysical, small-molecule microarray, 635/667 nm fluorescence, artefact control for SMM compound annotation, primary screen (AID 1147); settings: higher = more signal;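 note: signal reflects streptavidin binding to arrayed compounds as a control protein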
# Streptavidin (Streptomyces avidinii), sequence (P22629 whole entry, looked up): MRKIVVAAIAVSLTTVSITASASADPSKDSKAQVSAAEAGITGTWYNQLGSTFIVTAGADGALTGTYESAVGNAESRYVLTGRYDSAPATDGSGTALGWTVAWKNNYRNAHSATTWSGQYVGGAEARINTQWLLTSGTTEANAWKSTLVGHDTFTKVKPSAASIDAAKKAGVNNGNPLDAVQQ
# [16] = probe aInhba binding on compound microarray – biochemical, small-molecule microarray, 635/667 nm fluorescence, primary screen (AID 1148); settings: higher = more signal;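 note: score merges 667nm spot fluorescence with signal-to-noise for antibody binding to printed compounds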
# Torsin-1A (Homo sapiens) [17] = target: Torsin-1A (Homo sapiens) (UniProt O14656); test: TOR1A wild-type binding on microarray – cell lysate, small-molecule microarray, lysate, 635/667 nm, primary screen (AID 1149); settings: COS7 hTOR1A-WT lysate, 635 nm fluorescence, higher = more signal
# Torsin-1A (Homo sapiens), sequence (O14656 whole entry, looked up): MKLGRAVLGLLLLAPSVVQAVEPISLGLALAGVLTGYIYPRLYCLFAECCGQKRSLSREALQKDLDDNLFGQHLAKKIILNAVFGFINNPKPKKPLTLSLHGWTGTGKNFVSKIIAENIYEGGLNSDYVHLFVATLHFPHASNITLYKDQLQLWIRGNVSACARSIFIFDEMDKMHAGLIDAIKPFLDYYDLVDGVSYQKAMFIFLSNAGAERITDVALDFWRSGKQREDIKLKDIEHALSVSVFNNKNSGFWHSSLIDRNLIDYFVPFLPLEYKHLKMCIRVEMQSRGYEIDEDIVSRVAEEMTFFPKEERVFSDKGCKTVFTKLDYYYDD
# Torsin-1A (Homo sapiens) [18] = target: Torsin-1A (Homo sapiens) (UniProt O14656); test: torsin A mutant lysate binding on microarrays – cell lysate, small-molecule microarray, COS7 lysate, 635/667 nm fluorescence, primary screen (AID 1150); settings: COS7 hTOR1A mutant lysate, 635 nm fluorescence, higher = more signal;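 note: score pools 667 nm emission and signal to noise measuring lysate protein binding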
# [19] = system: Sonic hedgehog protein (Shh); test: Sonic hedgehog microarray binding compounds – biochemical, small-molecule microarray, 635/667 nm fluorescence, primary screen (AID 1151); settings: 635 nm fluorescence, higher = more signal;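 note: Shh protein binding to compounds spotted on small-molecule microarray slides; score combines spot fluorescence intensity with signal-to-noise across triplicate slides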
Compound,composite z-score [1],composite z-score [2],composite z-score [3],composite z-score [4],composite z-score [5],composite z-score [6],z-score [7],composite z-score (Lefty1),composite z-score [8],z-score [9],composite z-score [10],z-score [11],z-score [12],z-score [13],z-score [14],composite z-score [15],composite z-score [16],composite z-score (Torsin-1A (Homo sapiens) [17]),composite z-score (Torsin-1A (Homo sapiens) [18]),composite z-score [19]
COc1ccc(-c2cc3c(c(-c4ccc(Oc5ccccc5)cc4)n2)[Si](C(C)C)(C(C)C)OC3)cn1,0.0674,-0.221,0.158,-0.424,0.525,-0.224,-0.0734,0.278,-0.12,0.223 (inactive),-0.394,-1.11 (inactive),-0.0233 (inactive),-0.127 (inactive),-0.0129 (inactive),0.114,0.038,-0.664,-0.336,1.08
CC(C)C(=C=CC[C@H](O)c1ccc(OCCO)cc1)CCO,1.07,1.2,0.178,0.53,1.38,1.05,0.41,1.07,0.295,-0.961 (inactive),0.803,-1.97 (inactive),-0.596 (inactive),3.49 (inactive),0.36 (inactive),0.0996,-0.179,1.37,0.653,2.05
Oc1ccc2cc[n+](Cc3sc4ccccc4c3Cl)cc2c1,-0.146,-0.537,0.703,-0.462,1.33,0.567,-0.832,0.506,1.14,-0.226 (inactive),-0.127,-0.683 (inactive),-0.521 (inactive),-0.374 (inactive),0.232 (inactive),0.361,-0.12,-0.648,0.11,1.53
CN(C)CCCCCCNC(=O)[C@@H]1C[C@@H]2C(=O)N[C@@H](Cc3ccccc3)C(=O)N2[C@@H]1c1ccc(O)cc1,2.45,1.23,0.303,0.493,1.44,1.63,-1.06,1.67,0.715,0.205 (inactive),0.484,-0.764 (inactive),-0.0157 (inactive),-0.528 (inactive),-0.167 (inactive),0.405,-0.025,0.641,1.37,2.19
CC(C)NC(=O)[C@@]1(c2ccc([N+](=O)[O-])cc2)CC(=O)N(C2CCCCC2)[C@@H]1c1ccc(CO)cc1I,-0.0568,1.15,0.52,-0.517,-0.315,-0.331,2.97,-0.491,-0.0784,-1.11 (inactive),-0.0239,-4.27 (inactive),1.11 (inactive),1.04 (inactive),-0.727 (inactive),-0.154,0.0497,0.0498,0.242,-0.241

# — PubChem BioAssay
